Article PMC7862700, “An all-to-all approach to the identification of sequence-specific readers for epigenetic DNA modifications on cytosine”

Tests used:
Experiment in all cases: DAPPL (digital affinity profiling via proximity ligation, sequencing); 10 mM Tris-HCl pH 7.5, 50 mM NaCl, 1 mM DTT, 4% glycerol, room temperature, 30 min; GST-TFs on glutathione beads, 16-mer random dsDNA library, 0.1% formaldehyde crosslink after washing; high values mean tight binding
Details in all cases: protein: recombinant; tags: N-terminal GST; dsDNA, one strand shown
[1] = target: T1, ERF (Homo sapiens, UniProt P50548 1-548)
T1 sequence: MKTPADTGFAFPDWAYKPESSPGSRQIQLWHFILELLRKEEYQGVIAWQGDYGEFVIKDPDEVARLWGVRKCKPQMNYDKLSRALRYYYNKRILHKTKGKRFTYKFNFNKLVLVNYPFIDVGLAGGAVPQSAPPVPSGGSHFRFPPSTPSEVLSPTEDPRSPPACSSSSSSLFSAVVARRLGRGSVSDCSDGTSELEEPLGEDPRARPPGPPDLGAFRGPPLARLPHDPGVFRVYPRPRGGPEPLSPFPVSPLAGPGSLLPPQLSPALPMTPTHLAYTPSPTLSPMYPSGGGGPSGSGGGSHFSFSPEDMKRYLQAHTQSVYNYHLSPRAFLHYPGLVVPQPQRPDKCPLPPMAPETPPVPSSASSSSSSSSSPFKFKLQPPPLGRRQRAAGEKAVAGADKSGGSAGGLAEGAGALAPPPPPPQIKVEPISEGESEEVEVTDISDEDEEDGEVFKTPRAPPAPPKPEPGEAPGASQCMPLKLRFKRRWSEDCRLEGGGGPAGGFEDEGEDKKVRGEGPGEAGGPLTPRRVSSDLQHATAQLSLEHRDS
Method in brief: (§1)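 Binding signal is defined as a hexamer's read frequency for one factor over its frequency for the tag-only sample. To obtain reads, GST-fused human transcription factors were expressed in yeast, captured on glutathione beads, barcoded with DNA and pooled with that sample. Pools met 200 nmole of a 16-mer random double-stranded DNA library in Tris/NaCl/DTT/glycerol buffer for 30 min at room temperature before washing, 0.1% formaldehyde crosslinking, proximity ligation (BsaI/T4 ligase, 1 h, 37 °C), PCR and Illumina NextSeq500 sequencing.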

[2] = target: T2, ETV3L (Homo sapiens, UniProt Q6ZN32 1-361)
T2 sequence: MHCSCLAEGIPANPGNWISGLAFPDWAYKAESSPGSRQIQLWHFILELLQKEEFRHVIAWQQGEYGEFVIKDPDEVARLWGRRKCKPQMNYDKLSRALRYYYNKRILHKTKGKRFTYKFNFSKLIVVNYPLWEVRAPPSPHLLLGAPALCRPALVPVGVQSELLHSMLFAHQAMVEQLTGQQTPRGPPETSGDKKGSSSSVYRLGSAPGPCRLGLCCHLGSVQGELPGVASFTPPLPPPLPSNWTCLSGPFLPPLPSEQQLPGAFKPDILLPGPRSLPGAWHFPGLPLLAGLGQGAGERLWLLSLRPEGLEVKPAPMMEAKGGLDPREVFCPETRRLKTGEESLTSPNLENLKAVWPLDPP
Method in brief: as §1

[3] = target: T3, ETS2 (Homo sapiens, UniProt P15036 1-469)
T3 sequence: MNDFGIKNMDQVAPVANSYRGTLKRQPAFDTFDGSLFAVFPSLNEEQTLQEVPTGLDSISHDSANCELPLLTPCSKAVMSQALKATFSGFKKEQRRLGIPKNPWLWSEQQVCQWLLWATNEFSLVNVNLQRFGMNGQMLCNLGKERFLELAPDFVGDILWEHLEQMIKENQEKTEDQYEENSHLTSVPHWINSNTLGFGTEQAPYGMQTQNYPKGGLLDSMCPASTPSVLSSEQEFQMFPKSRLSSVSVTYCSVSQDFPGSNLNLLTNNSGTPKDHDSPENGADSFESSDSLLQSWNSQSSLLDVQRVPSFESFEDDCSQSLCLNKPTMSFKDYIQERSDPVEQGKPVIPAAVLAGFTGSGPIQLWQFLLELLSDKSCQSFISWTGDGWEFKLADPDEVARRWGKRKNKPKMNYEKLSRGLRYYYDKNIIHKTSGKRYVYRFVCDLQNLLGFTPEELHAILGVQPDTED
Method in brief: as §1

[4] = target: T4, SPDEF (Homo sapiens, UniProt O95238 1-335)
T4 sequence: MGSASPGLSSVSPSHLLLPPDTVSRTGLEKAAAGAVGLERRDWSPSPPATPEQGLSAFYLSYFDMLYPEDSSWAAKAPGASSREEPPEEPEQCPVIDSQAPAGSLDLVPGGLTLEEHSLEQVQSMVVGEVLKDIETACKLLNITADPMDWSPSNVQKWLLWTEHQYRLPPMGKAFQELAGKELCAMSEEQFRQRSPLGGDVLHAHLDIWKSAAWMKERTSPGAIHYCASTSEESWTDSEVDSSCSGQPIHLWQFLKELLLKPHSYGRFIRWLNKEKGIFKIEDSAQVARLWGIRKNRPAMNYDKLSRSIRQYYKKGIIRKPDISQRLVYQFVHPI
Method in brief: as §1

[5] = target: T5, ETV7 (Homo sapiens, UniProt Q9Y603 1-341)
T5 sequence: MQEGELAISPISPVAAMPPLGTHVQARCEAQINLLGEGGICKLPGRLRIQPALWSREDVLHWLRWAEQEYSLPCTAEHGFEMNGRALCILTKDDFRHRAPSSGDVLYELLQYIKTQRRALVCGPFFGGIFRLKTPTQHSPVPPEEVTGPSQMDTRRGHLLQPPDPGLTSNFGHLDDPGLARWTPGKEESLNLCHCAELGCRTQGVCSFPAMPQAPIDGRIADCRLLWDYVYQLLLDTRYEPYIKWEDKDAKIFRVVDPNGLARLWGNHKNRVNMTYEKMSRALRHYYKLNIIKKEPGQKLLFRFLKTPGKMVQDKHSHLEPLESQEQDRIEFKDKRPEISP
Method in brief: as §1

[6] = target: T6, ELF5 (Homo sapiens, UniProt Q9UKW6-2 1-255)
T6 sequence: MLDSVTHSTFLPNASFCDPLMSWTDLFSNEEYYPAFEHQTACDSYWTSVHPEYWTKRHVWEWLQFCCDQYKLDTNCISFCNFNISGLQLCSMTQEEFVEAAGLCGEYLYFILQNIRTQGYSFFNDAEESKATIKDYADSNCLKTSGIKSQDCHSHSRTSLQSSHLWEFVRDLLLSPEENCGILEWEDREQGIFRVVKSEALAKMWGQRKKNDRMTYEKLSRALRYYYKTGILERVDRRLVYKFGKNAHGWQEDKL
Method in brief: as §1

[7] = target: T7, ETV3 (Homo sapiens, UniProt P41162-2 1-143)
T7 sequence: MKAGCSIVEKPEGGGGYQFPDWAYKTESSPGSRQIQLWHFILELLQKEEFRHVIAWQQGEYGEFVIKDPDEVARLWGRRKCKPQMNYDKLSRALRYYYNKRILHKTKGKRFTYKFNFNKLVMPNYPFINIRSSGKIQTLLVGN
Method in brief: as §1

[8] = target: ETV6 (Homo sapiens, UniProt P41212 1-452)
Method in brief: as §1

Sequence of ETV6 (P41212 whole entry): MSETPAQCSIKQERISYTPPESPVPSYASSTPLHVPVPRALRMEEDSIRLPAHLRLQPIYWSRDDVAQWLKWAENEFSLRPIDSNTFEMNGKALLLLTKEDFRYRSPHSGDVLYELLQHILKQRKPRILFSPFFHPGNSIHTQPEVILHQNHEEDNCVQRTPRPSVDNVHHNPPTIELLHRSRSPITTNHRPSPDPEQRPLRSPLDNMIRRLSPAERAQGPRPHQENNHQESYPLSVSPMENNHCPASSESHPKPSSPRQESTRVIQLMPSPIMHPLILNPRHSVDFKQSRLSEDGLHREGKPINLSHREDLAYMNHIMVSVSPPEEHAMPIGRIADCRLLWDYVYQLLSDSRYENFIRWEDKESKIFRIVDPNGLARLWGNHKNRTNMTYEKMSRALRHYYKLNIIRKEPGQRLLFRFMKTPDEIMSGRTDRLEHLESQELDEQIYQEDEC

Sequence | binding signal [1] | binding signal [2] | binding signal [3] | binding signal [4] | binding signal [5] | binding signal [6] | binding signal [7] | binding signal [8]
TTCCTA | 1.54 fold enrichment (6-mer frequency, TF over GST control) | 1.57 fold enrichment (6-mer frequency, TF over GST control) | 1.8 fold enrichment (6-mer frequency, TF over GST control) | 1.6 fold enrichment (6-mer frequency, TF over GST control) | 1.64 fold enrichment (6-mer frequency, TF over GST control) | 2.04 fold enrichment (6-mer frequency, TF over GST control) | 1.89 fold enrichment (6-mer frequency, TF over GST control) | 1.99 fold enrichment (6-mer frequency, TF over GST control)
CATTCT | 1.43 fold enrichment (6-mer frequency, TF over GST control) | 1.31 fold enrichment (6-mer frequency, TF over GST control) | 1.23 fold enrichment (6-mer frequency, TF over GST control) | 1.24 fold enrichment (6-mer frequency, TF over GST control) | 1.35 fold enrichment (6-mer frequency, TF over GST control) | 1.27 fold enrichment (6-mer frequency, TF over GST control) | 1.21 fold enrichment (6-mer frequency, TF over GST control) | 1.34 fold enrichment (6-mer frequency, TF over GST control)
GTTCTC | 1.22 fold enrichment (6-mer frequency, TF over GST control) | 1.35 fold enrichment (6-mer frequency, TF over GST control) | 1.24 fold enrichment (6-mer frequency, TF over GST control) | 1.22 fold enrichment (6-mer frequency, TF over GST control) | 1.26 fold enrichment (6-mer frequency, TF over GST control) | 1.25 fold enrichment (6-mer frequency, TF over GST control) | 1.35 fold enrichment (6-mer frequency, TF over GST control) | 1.23 fold enrichment (6-mer frequency, TF over GST control)
CTACGA | 1.23 fold enrichment (6-mer frequency, TF over GST control) | 1.24 fold enrichment (6-mer frequency, TF over GST control) | 1.25 fold enrichment (6-mer frequency, TF over GST control) | 1.17 fold enrichment (6-mer frequency, TF over GST control) | 1.26 fold enrichment (6-mer frequency, TF over GST control) | 1.19 fold enrichment (6-mer frequency, TF over GST control) | 1.15 fold enrichment (6-mer frequency, TF over GST control) | 1.16 fold enrichment (6-mer frequency, TF over GST control)
ATTATG | 1.11 fold enrichment (6-mer frequency, TF over GST control) | 1.27 fold enrichment (6-mer frequency, TF over GST control) | 1.14 fold enrichment (6-mer frequency, TF over GST control) | 1.19 fold enrichment (6-mer frequency, TF over GST control) | 1.32 fold enrichment (6-mer frequency, TF over GST control) | 1.14 fold enrichment (6-mer frequency, TF over GST control) | 1.2 fold enrichment (6-mer frequency, TF over GST control) | 1.33 fold enrichment (6-mer frequency, TF over GST control)
CTCACA | 1.29 fold enrichment (6-mer frequency, TF over GST control) | 1.38 fold enrichment (6-mer frequency, TF over GST control) | 1.31 fold enrichment (6-mer frequency, TF over GST control) | 1.33 fold enrichment (6-mer frequency, TF over GST control) | 1.24 fold enrichment (6-mer frequency, TF over GST control) | 1.31 fold enrichment (6-mer frequency, TF over GST control) | 1.3 fold enrichment (6-mer frequency, TF over GST control) | 1.24 fold enrichment (6-mer frequency, TF over GST control)
AGCCTT | 1.21 fold enrichment (6-mer frequency, TF over GST control) | 1.11 fold enrichment (6-mer frequency, TF over GST control) | 1.07 fold enrichment (6-mer frequency, TF over GST control) | 1.02 fold enrichment (6-mer frequency, TF over GST control) | 1.1 fold enrichment (6-mer frequency, TF over GST control) | 1.1 fold enrichment (6-mer frequency, TF over GST control) | 1.18 fold enrichment (6-mer frequency, TF over GST control) | 1.08 fold enrichment (6-mer frequency, TF over GST control)
